Rows were chosen to be rich in hits. Some 19% of all compounds tested hit in one or more screens of this group.
ASM inhibitor = blocks human secretory acid sphingomyelinase. P17405. 340,000 compounds, 0.006% hits. Potency, µM (top dose mostly 57.5 µM), most hits filed as inhibitors. placental ASM, HMU-PC fluorogenic substrate, 60 min. AID 504937
Target sequence (P17405 47-631 limits assumed): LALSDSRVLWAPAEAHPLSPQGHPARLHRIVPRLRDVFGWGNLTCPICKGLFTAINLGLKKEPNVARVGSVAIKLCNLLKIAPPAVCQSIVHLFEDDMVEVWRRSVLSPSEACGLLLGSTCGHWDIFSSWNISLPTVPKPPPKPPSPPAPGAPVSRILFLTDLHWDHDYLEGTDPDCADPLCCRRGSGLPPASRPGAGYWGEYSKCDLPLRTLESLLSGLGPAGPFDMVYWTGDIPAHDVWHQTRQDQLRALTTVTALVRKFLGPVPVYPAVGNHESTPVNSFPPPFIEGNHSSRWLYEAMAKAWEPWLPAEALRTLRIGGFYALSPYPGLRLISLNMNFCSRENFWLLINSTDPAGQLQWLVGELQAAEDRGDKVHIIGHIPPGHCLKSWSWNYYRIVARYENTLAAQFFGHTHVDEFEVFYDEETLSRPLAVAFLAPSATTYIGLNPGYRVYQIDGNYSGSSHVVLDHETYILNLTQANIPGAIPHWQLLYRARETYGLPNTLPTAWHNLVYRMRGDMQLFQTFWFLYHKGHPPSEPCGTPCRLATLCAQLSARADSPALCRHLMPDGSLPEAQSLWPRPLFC
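HMU-PC0 cleavage (9 uM final) by human placental ASM, 60 min at 37 °C following 10 min compound exposure at RT; stopped at pH 10, fluorescence Ex 386/Em 447 nm.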
HepG2 viability = counter-screen for TGF-b inhibitors: cytotoxicity in HepG2 cells. HepG2 CAGA-GFP viability, ATP luminescence, 18 h. Potency, µM (top dose mostly 46.1 µM), actives largely listed as cytotoxic. 410,000 compounds, 0.76% hits. AID 588856
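CellTiter-Glo luminescence gave cytotoxicity after 18 hours at 37 degrees C. The cells were HepG2 CAGA-GFP in 1% FBS DMEM, stimulated with 500 pg/mL TGF-beta after compound addition. %Activity was normalised to no-cell wells (complete cell-killing) and DMSO (no toxicity), and curves were fitted and classified.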
IL1B secr inh = inhibitors of inflammasome signaling (IL-1 beta secretion); AID 743279; THP-1 LPS/ATP IL-1B secretion, AlphaLISA, 16 h; stronger effect = lower value; 360,000 compounds, 4.7% hits; activity change, % at 57.5 µM; in the data active = activity change below about -50%; inconclusive = mostly about -30% to -49%
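Secreted IL-1B measured by AlphaLISA bead assay after 16 h compound exposure of THP-1 cells; compounds (final up to 57.5 uM) added 1 h before LPS (250 ng/mL) and ATP (1.25 mM) stimulation; lower signal means less secretion.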
TGFb SMAD3 inh = inhibitors of TGF-b signaling; HepG2 CAGA-GFP TGF-b/SMAD3 reporter, GFP fluorescence, 18 h; TGF-beta stimulated, 500 pg/mL final; Potency, µM (series often up to 46.1 µM), actives largely listed as inhibitors; 410,000 compounds, 1.2% hits; AID 588855; also: nearly all actives have a fitted effect of over 65% in size
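TGF-beta reporter screen: HEPG2 CAGA-GFP, 1% FBS, 500 pg/mL TGF-beta final, 18 h; per-cell GFP summed per well; curves fitted and categorized by class.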
TDP1 cell CPT = growth inhibition of DT40 Tdp1-/-;hTDP1 cells with camptothecin (screen for TDP1 inhibitors) | chicken DT40 Tdp1-/-;hTDP1 cells + 20 nM CPT, ATP luminescence, 48 h | Potency, µM (series often up to 46.2 µM), most hits filed as inhibitors | 420,000 compounds, 12% hits | AID 686979; also: nearly all actives have a fitted effect of over 55% in size
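Cell growth measured by CellTiter-Glo luminescence after a minimum 48 h, 37 C compound exposure with 20 nM CPT in Tdp1-knockout DT40 cells stably expressing hTDP1, seeded 400/well; qHTS titration format.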
DT40 TDP1 no CPT = qHTS for Inhibitors of human tyrosyl-DNA phosphodiesterase 1 (TDP1): qHTS in cells in absence of CPT; 420,000 compounds, 15% hits; Potency, µM (top dose mostly 46.2 µM), most hits filed as inhibitors; DT40 Tdp1-/- hTDP1 cells, no CPT, ATP luminescence, 48 h; also: nearly all actives have a fitted effect of over 55% in size
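DT40 Tdp1-/-;hTDP1 cells, no CPT (DMSO vehicle only), 400 cells/well; compounds pin-transferred; ≥48 hr, 37 °C; CellTiter-Glo 30 min RT dark, luminescence read.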
Numbers stand for hits; n = inactive; u = inconclusive; x = not tested or not shown. Unless noted, calls follow the shape of the dose curve; as a rule, active = well fitted curve in the direction sought with a large enough effect; inconclusive = small, poorly fitted or top-dose-only effect, or another doubt; inactive = no such curve, though single readings can be large; an effect the other way counts as inactive or inconclusive.

SMILES	ASM inhibitor	HepG2 viability	IL1B secr inh	TGFb SMAD3 inh	TDP1 cell CPT	DT40 TDP1 no CPT
O=C(O)c1ccc2c(c1)OCCOCCOCCOCCOCCO2	n	n	n	n	n	n
CC(C)[C@H](NC(=O)OCc1ccccc1)C(=O)OCc1cc(=O)oc2cc(O)ccc12	n	n	n	n	u	u
COc1ccc(NC(=O)C23CC4CC(C2)CC(c2ccc(C)cc2)(C4)C3)cc1	u	n	n	n	29µM	23µM
O=S(=O)(c1ccccc1)N1CCN(C(=S)NCc2ccccc2)CC1	n	n	n	n	n	u
CCN1CCN(Cc2ccc(NC(=O)c3ccc(C)c(NC(=O)c4nccn4C)c3)cc2C(F)(F)F)CC1	n	n	-58	u	n	n
CCCCOc1ccc(N(CC(=O)NCCOC)C(=O)CCC(=O)Nc2ccccn2)cc1	n	n	n	n	n	n
O=C(CC1N=C2c3ccccc3N=C(SCc3ccc(Cl)cc3)N2C1=O)NC1CCCCC1 (stereo unspecified)	x	n	x	n	u	u
C(=C\c1ccnc2ccccc12)/c1ccc2ccccc2n1	x	n	x	u	7.1µM	7.9µM
O=C(c1ccc(Nc2nc3ccccc3n3nnnc23)cc1)N1CCN(c2ccc(F)cc2)CC1	x	n	x	n	10µM	9.2µM
CSc1ccc(CCNC(=O)c2ccc(-c3nc(COc4ccc(C)cc4)c(C)o3)cc2)cc1	x	n	x	n	n	n
COC(=O)c1ccc(/C=C/c2c(-c3ccc(OC)cc3)oc3ccc(N4CCOCC4)cc23)cc1	n	n	n	n	u	23.1µM
COc1cccc(NC(=O)/C=C/c2ccccc2[N+](=O)[O-])c1	n	n	n	n	u	u
COC(=O)CN1C(=O)CSc2ccc(S(=O)(=O)Nc3cccc(C)c3)cc21	x	n	x	n	u	23.1µM
CC(C)(C)OC(=O)N1CCC(C(=O)Nc2ccc(C(=O)NCCc3ccccc3)cc2)CC1	n	n	n	n	u	10.3µM
COc1ccc(Cl)cc1CC=NNC(=O)c1cccc(C)c1O	n	n	n	n	13µM	13µM
CCSc1ncc(Cl)c(C(=O)Nc2ccc(S(=O)(=O)N3CCC(C)CC3)cc2)n1	x	n	x	u	15µM	5.8µM
NC(Cc1ccccc1)c1csc(Nc2ccc(C(=O)NCCO)cc2)n1 (stereo unspecified)	x	n	n	n	u	u
COc1ccccc1-c1cc(-c2ccccc2)nc(SC(C(N)=O)c2ccccc2)c1C#N (stereo unspecified)	n	n	n	n	u	23.1µM
CC(c1ccc(O)cc1)(c1ccc(O)cc1)c1ccc(CCBr)cc1	n	n	n	n	n	u
CN(CC(=O)NCCc1ccc(S(N)(=O)=O)cc1)CC(=O)Nc1ccc(Cl)c(C(F)(F)F)c1	n	n	u	n	13µM	13µM
CCOc1cc2c(c3c1C(c1ccccc1)N(S(=O)(=O)c1ccc(C)cc1)C3)C(=O)C=CC2=O (stereo unspecified)	x	8.91µM	-117.8	u	0.517µM	0.581µM
COc1cc(S(=O)(=O)N2CCOCC2)ccc1NC(=O)COC(=O)COc1ccccc1	n	n	n	n	n	n
Cc1ccccc1-c1cc2nc(NCc3ccccc3)n(C)c(=O)c2s1	x	n	n	u	9.2µM	u
CC(C)N(C)CCOC(=O)c1ccccc1Br	n	n	n	n	16µM	u
Cc1cc(C)n2c(SCC(=O)Nc3ccccc3C#N)nnc2n1	n	n	n	n	n	n
SMILES	ASM inhibitor	HepG2 viability	IL1B secr inh	TGFb SMAD3 inh	TDP1 cell CPT	DT40 TDP1 no CPT
CNC(C)C(=O)NC(C(=O)NC(C)C(=O)NNc1ccccc1)C(C)C (stereo unspecified)	x	n	n	n	n	n
O=C(/C=C/c1c(F)cccc1Cl)NCCCN1CCOCC1	n	n	n	n	n	n
Cc1c(Cl)cccc1NC(=O)COC(=O)c1c2c(nc3ccccc13)CCN(Cc1ccccc1)C2	n	n	n	u	u	16.4µM
CC(C)Cc1n[nH]c(=O)c2c1nnn2Cc1ccccc1F	n	n	n	n	n	n
CCOc1ccc(N=Nc2c(=O)[nH]n3c(=O)cc(C)[nH]c23)cc1	n	n	n	n	21µM	u
Cc1cccc(CCNC(=O)c2cc3c(=O)n(C)c4ccccc4c3n2C)c1	x	n	x	n	u	u
Cc1cc(C)c(NC(=O)C(=O)NCC(c2cccnc2)N2CCN(Cc3ccccc3)CC2)c(C)c1 (stereo unspecified)	x	n	x	n	11.6µM	5.8µM
CC(=O)Nc1ccc(S(=O)(=O)N2CCC(n3c(C(F)(F)F)nc4cccnc43)CC2)cc1	x	n	x	n	u	u
COc1ccc(C=C(C(C)=O)C(C)=O)cc1OC	n	n	n	n	u	u
Cc1nn(-c2ccccc2)c2nc(C3CC3)cc(C(=O)NCc3ccccc3Cl)c12	x	n	x	n	u	23.1µM
O=C(C1CCCN1S(=O)(=O)c1ccc(Cl)c(Cl)c1)N1CCCCC1 (stereo unspecified)	n	n	n	n	18µM	16µM
O=C(C1CCN(S(=O)(=O)c2cccs2)CC1)N1CCN(c2ccccc2O)CC1	n	n	n	n	15µM	u
CC(=O)c1cccc(NC(=O)CSc2nc(N3CCOCC3)nc(N3CCOCC3)n2)c1	n	n	n	n	u	n
CS(=O)(=O)c1ccc2nc(NC(=O)Nc3ccccc3F)sc2c1	n	n	n	n	n	u
Cc1cc(C=C2C(=O)CCCC2=O)c(C)n1-c1ccccc1	n	n	n	n	n	u
COc1cc(C2CC(=O)Nc3n[nH]c(-c4ccccc4)c32)cc(OC)c1OC (stereo unspecified)	n	n	n	n	8.2µM	15µM
CCOc1ccc(S(=O)(=O)N2CCCC(C(=O)Nc3cccc(C)c3)C2)cc1 (stereo unspecified)	n	n	n	n	u	u
CN(CC(=O)N(CCO)Cc1ccccc1)S(=O)(=O)c1ccc2c(c1)c(=O)n(C)c(=O)n2C	n	n	n	n	n	n
COc1ccc(C(=O)Nc2ccc(C)cn2)c(OC)c1	n	n	n	n	21µM	u
Cc1cc(S(=O)(=O)N2CCCc3ccccc32)ccc1-n1cnnn1	n	n	n	n	u	u
c1ccc(N2CCN(c3ncnc4[nH]ncc34)CC2)cc1	x	n	x	n	u	u
CCC1CCCCN1C(=O)COc1ccc(N(C)S(=O)(=O)c2ccc(C)cc2)cc1 (stereo unspecified)	n	n	n	n	21µM	15µM

Screening data: PubChem, National Center for Advancing Translational Sciences (NCATS)
